In assay [1] the target is Mast/stem cell growth factor receptor Kit (Homo sapiens) (UniProt P10721). Conditions: at 1 µM.
Assay [2] has the same target. Conditions: at 10 µM.
For assay [3], the target named is Proto-oncogene tyrosine-protein kinase Src (Homo sapiens) (UniProt P12931). Conditions: at 1 µM.
For assay [4] the target is unchanged. Conditions: at 10 µM.
Assay [5] has as its target T1, Eukaryotic elongation factor 2 kinase (Homo sapiens) (UniProt O00418).
T1 sequence (whole entry): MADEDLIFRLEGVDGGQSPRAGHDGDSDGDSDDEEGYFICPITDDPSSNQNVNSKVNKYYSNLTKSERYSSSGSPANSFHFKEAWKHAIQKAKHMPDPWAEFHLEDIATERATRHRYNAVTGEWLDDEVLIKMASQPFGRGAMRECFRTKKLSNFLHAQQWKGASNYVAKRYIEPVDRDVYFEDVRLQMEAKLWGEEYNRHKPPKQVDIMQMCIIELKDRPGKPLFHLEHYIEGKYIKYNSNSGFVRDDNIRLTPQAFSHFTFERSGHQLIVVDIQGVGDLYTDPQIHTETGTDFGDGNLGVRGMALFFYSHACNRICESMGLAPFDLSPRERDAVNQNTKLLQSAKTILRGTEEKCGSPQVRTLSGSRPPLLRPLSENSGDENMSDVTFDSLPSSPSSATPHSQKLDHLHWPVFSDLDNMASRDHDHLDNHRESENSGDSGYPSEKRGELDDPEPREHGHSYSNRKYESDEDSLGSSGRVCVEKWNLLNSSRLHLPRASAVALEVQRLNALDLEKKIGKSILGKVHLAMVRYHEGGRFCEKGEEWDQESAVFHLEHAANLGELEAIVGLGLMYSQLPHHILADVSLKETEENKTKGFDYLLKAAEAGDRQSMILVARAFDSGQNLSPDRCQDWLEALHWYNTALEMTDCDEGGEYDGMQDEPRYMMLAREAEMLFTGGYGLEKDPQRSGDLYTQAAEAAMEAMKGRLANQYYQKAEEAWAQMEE
Particulars: at 1 µM.

The target in assay [6] is T1, Eukaryotic elongation factor 2 kinase (Homo sapiens). Conditions: at 10 µM.
Assay [7] deals with Serine/threonine-protein kinase mTOR (Homo sapiens) (UniProt P42345). Particulars: at 1 µM.
For assay [8] the target is unchanged. Conditions: at 10 µM.
The target is the same in assay [9]. Particulars: at 1 µM. The source holds these as a separate data set.
Assay [10] shares this target. Conditions: at 10 µM. The source holds these as a separate data set.
For assay [11], the target named is Ribosomal protein S6 kinase beta-1 (Homo sapiens) (UniProt P23443). Particulars: at 1 µM.
Assay [12] has the same target. Conditions: at 10 µM.
Assay [13] addresses Serine/threonine-protein kinase Nek6 (Homo sapiens) (UniProt Q9HC98). Particulars: at 1 µM.
Assay [14] has the same target. Particulars: at 10 µM.
Assay [15] has as its target Serine/threonine-protein kinase Nek7 (Homo sapiens) (UniProt Q8TDX7). Particulars: at 1 µM.
Assay [16] has the same target. Particulars: at 10 µM.
For assay [17], the target named is T2, Serine/threonine-protein kinase NLK (Homo sapiens) (UniProt Q9UBE8).
T2 sequence (whole entry): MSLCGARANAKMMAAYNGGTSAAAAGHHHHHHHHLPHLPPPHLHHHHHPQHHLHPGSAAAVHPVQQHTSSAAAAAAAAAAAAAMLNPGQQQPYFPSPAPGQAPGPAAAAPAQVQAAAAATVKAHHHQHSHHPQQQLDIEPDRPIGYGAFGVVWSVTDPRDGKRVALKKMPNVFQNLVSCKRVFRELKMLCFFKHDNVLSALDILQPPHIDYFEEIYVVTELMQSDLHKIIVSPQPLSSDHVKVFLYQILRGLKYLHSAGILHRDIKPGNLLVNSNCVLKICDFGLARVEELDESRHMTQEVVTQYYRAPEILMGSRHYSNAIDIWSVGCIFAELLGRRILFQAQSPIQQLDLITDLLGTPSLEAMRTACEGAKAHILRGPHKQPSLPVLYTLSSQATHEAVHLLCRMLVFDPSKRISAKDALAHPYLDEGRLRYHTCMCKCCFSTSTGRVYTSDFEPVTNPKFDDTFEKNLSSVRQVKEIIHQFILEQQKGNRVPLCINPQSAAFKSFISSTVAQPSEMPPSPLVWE
Conditions: at 1 µM.

The target of assay [18] is T2, Serine/threonine-protein kinase NLK (Homo sapiens). Particulars: at 10 µM.
In assay [19] the target is Serine/threonine-protein kinase PAK 2 (Homo sapiens) (UniProt Q13177). Particulars: at 1 µM.
Assay [20] shares this target. Conditions: at 10 µM.

Sequence of Serine/threonine-protein kinase Nek6 (Homo sapiens) (Q9HC98 whole entry): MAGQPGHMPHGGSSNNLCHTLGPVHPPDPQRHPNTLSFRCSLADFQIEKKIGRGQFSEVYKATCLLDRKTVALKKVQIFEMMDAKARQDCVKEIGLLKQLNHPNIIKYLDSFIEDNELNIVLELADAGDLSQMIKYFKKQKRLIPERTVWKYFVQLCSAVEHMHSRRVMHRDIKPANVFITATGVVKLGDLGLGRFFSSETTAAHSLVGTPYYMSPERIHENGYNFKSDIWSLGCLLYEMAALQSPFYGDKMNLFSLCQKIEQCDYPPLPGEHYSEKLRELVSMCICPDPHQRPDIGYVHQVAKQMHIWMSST
Sequence of Serine/threonine-protein kinase Nek7 (Homo sapiens) (Q8TDX7 whole entry, looked up): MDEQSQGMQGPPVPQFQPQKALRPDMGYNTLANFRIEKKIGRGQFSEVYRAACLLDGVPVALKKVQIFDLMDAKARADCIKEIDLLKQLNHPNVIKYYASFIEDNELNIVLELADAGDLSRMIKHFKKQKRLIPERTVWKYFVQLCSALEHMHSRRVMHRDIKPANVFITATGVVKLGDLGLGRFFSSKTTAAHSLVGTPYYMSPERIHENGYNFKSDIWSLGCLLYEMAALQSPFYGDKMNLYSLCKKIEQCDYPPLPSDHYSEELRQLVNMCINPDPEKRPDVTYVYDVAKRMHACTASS
Sequence of Serine/threonine-protein kinase PAK 2 (Homo sapiens) (Q13177 whole entry): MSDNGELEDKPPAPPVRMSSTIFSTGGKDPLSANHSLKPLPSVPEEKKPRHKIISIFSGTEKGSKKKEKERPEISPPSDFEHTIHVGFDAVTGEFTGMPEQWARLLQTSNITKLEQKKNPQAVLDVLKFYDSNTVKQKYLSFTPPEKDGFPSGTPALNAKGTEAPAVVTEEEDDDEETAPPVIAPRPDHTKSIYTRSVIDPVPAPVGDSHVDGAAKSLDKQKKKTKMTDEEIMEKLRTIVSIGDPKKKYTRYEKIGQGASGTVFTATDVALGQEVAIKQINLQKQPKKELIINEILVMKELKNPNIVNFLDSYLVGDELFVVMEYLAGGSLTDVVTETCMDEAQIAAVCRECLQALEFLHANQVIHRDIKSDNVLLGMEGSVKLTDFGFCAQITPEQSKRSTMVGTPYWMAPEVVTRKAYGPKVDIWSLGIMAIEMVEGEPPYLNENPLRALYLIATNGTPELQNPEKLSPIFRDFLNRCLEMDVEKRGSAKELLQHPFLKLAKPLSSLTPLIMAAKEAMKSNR
Sequence of Mast/stem cell growth factor receptor Kit (Homo sapiens) (P10721 whole entry): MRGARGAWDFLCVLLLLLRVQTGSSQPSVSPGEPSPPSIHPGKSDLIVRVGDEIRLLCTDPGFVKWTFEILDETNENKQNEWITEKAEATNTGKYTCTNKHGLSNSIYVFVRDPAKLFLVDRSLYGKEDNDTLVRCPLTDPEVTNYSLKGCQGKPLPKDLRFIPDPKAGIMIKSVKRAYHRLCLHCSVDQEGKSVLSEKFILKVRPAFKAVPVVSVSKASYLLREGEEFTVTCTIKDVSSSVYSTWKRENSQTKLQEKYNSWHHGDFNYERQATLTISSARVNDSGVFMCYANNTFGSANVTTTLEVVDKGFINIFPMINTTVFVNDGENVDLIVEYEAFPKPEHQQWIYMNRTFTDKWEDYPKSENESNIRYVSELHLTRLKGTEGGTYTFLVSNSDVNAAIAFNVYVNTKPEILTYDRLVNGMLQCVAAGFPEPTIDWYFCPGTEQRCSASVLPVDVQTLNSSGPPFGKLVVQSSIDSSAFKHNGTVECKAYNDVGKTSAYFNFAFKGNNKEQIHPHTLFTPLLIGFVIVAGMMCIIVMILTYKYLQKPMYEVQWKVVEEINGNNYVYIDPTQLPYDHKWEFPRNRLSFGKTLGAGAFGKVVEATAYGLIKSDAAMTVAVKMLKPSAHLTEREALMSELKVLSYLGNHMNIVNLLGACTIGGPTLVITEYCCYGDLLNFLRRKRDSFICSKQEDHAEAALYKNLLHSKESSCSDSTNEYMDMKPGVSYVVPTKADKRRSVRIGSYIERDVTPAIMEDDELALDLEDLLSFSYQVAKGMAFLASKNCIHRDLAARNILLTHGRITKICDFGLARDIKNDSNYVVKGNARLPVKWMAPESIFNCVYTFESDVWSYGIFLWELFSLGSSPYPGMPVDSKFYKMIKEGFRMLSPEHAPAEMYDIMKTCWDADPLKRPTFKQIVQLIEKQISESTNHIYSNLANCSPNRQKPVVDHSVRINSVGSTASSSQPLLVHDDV
Sequence of Ribosomal protein S6 kinase beta-1 (Homo sapiens) (P23443 whole entry, looked up): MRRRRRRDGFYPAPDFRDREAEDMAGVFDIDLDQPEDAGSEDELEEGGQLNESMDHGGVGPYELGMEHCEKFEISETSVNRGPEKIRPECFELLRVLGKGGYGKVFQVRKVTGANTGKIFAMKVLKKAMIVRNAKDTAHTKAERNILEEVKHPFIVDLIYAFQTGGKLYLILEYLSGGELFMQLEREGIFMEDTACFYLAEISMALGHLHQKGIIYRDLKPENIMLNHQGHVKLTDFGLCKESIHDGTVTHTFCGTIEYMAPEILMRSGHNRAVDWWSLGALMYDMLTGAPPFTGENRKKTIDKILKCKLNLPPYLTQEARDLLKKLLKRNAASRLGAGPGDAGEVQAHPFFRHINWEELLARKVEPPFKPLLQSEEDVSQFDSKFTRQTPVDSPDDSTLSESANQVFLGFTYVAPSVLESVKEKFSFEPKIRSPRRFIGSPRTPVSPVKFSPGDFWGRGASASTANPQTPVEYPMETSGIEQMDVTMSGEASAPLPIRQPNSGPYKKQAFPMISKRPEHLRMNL
Sequence of Proto-oncogene tyrosine-protein kinase Src (Homo sapiens) (P12931 2-536 limits assumed): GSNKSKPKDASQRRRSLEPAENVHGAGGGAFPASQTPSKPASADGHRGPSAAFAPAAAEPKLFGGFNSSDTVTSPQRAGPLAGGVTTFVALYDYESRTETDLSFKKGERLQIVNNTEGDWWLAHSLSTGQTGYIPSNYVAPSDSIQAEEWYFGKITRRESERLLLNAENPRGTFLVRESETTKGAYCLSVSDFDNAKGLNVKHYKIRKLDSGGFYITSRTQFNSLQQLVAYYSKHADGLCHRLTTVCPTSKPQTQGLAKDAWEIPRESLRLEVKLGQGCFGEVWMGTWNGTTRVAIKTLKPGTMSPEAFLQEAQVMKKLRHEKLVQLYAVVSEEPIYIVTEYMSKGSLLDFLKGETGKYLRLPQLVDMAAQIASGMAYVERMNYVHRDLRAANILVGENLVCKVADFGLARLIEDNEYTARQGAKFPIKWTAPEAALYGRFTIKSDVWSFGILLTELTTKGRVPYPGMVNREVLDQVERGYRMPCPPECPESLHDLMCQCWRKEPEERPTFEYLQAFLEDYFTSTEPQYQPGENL

For `O=[N+]([O-])c1ccc(-c2nc(-c3ccc(F)cc3)c(-c3ccncc3)[nH]2)cc1`, the residual activity – broadly, the signal under treatment as a percentage of the control signal – is 123% in assay [1]; 110% in assay [2]; 113% in assay [3]; 90% in [4]; 108% (inactive) in [5]; 94% in [6]. Also, the residual activity in assay [7] was determined as 110%; in assay [8], 112%; in assay [9], 126%; in assay [10] it was 71%; in assay [11] it was 122%; in assay [12] it was 62%. In addition, the residual activity in assay [13] is 109% (inactive); in assay [14] it was 123%; in [15], 99% (inactive); in [16], 111% (inactive); in [17] it was 31%; in assay [18] it was 40%. The residual activity is 105% in assay [19] and 101% in [20].
In the case of `c1ccc2c(-c3ccncc3)c[nH]c2c1`, the residual activity in assay [1] was 110%; in [2], 98%; in assay [3], 80%; in assay [4] it was 101%; in assay [7], 109%; in assay [8], 107%. Moreover, the residual activity in assay [9] is 75%; in assay [10] it was 110%; in [11], 53%; in assay [12], 31%; in assay [13], 95% (inactive); in [14] it was 110%. Further, the residual activity was 95% (inactive) in assay [15]; 95% (inactive) in [16]; 96% in assay [17]; 73% in [18]; 98% in assay [19]; 82% in assay [20].
In the case of `COc1ccc(S(=O)(=O)N(CCO)c2ccccc2CN(C)C/C=C/c2ccc(Cl)cc2)cc1`, the residual activity in [1] turned out to be 115%; in [2], 100%; in assay [3] it was 116%; in [4] it was 90%; in [7], 109%; in assay [8], 96%. The residual activity is 97% in assay [9]; 101% in assay [10]; 97% in [11]; 78% in [12]; 110% (inactive) in assay [13]; 115% in assay [14]. Further, the residual activity in assay [15] is 106% (inactive); in [16], 93% (inactive); in [17], 93%; in [18] it was 92%; in [19], 97%; in assay [20], 86%.
On to `O=c1c2ccccc2[nH]c(=S)n1CCN1CCC(=C(c2ccc(F)cc2)c2ccc(F)cc2)CC1`, for which the residual activity came out at 106% in [1]; 89% in assay [2]; 85% in assay [3]; 97% in [4]; 78% in [7]; 85% in assay [8]. Also, the residual activity was 107% in assay [9]; 69% in [10]; 79% in assay [11]; 42% in assay [12]; 99% (inactive) in [13]; 107% in assay [14]. Further, the residual activity in [15] is 103% (inactive); in assay [16], 94% (inactive); in assay [17] it was 111%; in assay [18], 93%; in [19] it was 103%; in assay [20], 103%.
As to `COc1cc2ncnc(Nc3ccc(O)c(Br)c3)c2cc1OC`, the residual activity was determined as 102% in assay [1]; 103% in [2]; 54% in assay [3]; 18% in [4]; 106% in assay [7]; 111% in assay [8]. The residual activity is 96% in assay [9]; 101% in assay [10]; 60% in assay [11]; 31% in assay [12]; 86% (inactive) in assay [13]; 110% in assay [14]. Besides, the residual activity is 99% (inactive) in assay [15]; 96% (inactive) in assay [16]; 69% in assay [17]; 30% in [18]; 104% in assay [19]; 80% in assay [20].
As to `Oc1ccc(Nc2nc(-c3ccc(Cl)cc3)cs2)cc1`, the residual activity amounted to 110% in [1]; 76% in [2]; 116% in assay [3]; 93% in assay [4]; 102% in assay [7]; 83% in assay [8]. In addition, the residual activity in assay [9] is 103%; in assay [10], 106%; in [11], 119%; in [12], 87%; in assay [13], 116% (inactive); in assay [14], 123%. For the same compound, the residual activity in [15] is 110% (inactive); in [16], 106% (inactive); in [17] it was 110%; in assay [18] it was 74%; in assay [19], 105%; in assay [20] it was 106%.
On to `COc1ccc(C(=O)Nc2sc3c(c2C(N)=O)CCCC3)cc1OC`, for which the residual activity was found to be 85% in assay [1]; 87% in [2]; 76% in [3]; 104% in assay [4]; 101% in [7]; 104% in [8]. Also, the residual activity is 95% in [9]; 88% in assay [10]; 106% in [11]; 83% in [12]; 90% (inactive) in assay [13]; 103% in [14]. The residual activity is 87% (inactive) in [15]; 83% (inactive) in assay [16]; 88% in assay [17]; 90% in assay [18]; 96% in assay [19]; 90% in assay [20].
On to `CNc1cc2c(Nc3cccc(Br)c3)ncnc2cn1`, for which the residual activity in [1] was found to be 110%; in assay [2], 106%; in assay [3] it was 86%; in [4], 78%; in assay [7] it was 105%; in assay [8], 104%. Further, the residual activity is 100% in assay [9]; 107% in assay [10]; 126% in [11]; 145% in [12]; 94% (inactive) in [13]; 108% in [14]. In addition, the residual activity is 94% (inactive) in assay [15]; 95% (inactive) in assay [16]; 87% in [17]; 45% in assay [18]; 111% in assay [19]; 99% in assay [20].
With `NC(=O)c1ccc2[nH]c(-c3ccc(Oc4ccc(Cl)cc4)cc3)nc2c1`, the residual activity in assay [1] is 106%; in assay [2], 90%; in [3], 108%; in assay [4] it was 92%; in [5] it was 89% (inactive); in assay [6] it was 140%. Moreover, the residual activity worked out at 123% in [7]; 96% in assay [8]; 113% in assay [9]; 110% in assay [10]; 92% in assay [11]; 90% in [12]. Also, the residual activity is 117% (inactive) in [13]; 113% in [14]; 102% (inactive) in assay [15]; 104% (inactive) in assay [16]; 88% in [17]; 59% in assay [18]. Moreover, the residual activity in assay [19] came out at 111%; in [20], 82%.
As for `O=C1Nc2ccc(Br)cc2/C1=C\c1cc2c([nH]1)CCCC2`, the residual activity in assay [1] is 66%; in assay [2], 43%; in assay [3], 73%; in assay [4], 99%; in assay [7], 116%; in assay [8], 104%. Further, the residual activity in [9] was 110%; in [10] it was 103%; in assay [11] it was 84%; in [12], 51%; in assay [13], 104% (inactive); in [14], 102%. Further, the residual activity is 101% (inactive) in [15]; 102% (inactive) in [16]; 97% in [17]; 97% in assay [18]; 113% in assay [19]; 100% in assay [20].
Take `Nc1n[nH]c2nnc(-c3c(-c4ccccc4)nn4ccccc34)cc12`: the residual activity in [1] amounted to 95%; in assay [2] it was 108%; in assay [3], 103%; in assay [4], 77%; in [7], 113%; in assay [8] it was 97%. Besides, the residual activity in [9] is 129%; in assay [10], 87%; in assay [11], 112%; in assay [12] it was 100%; in assay [13] it was 107% (inactive); in [14], 98%. Besides, the residual activity is 106% (inactive) in assay [15]; 106% (inactive) in [16]; 74% in [18]; 98% in assay [19]; 87% in assay [20].
As for `CC(=O)O/N=C1\C(=C2\C(=O)Nc3cc(Br)ccc32)Nc2ccccc21`, the residual activity was determined as 97% in assay [1]; 32% in assay [2]; 22% in assay [3]; 8% in assay [4]; 96% in assay [7]; 94% in [8]. The residual activity in [9] is 105%; in [10] it was 84%; in [11] it was 84%; in assay [12], 36%; in assay [13] it was 108% (inactive); in [14] it was 110%. The residual activity in assay [15] was 98% (inactive); in assay [16], 111% (inactive); in assay [17], 90%; in assay [18], 80%; in [19], 104%; in assay [20] it was 100%.
Take `c1ccc(-c2n[nH]cc2-c2ccnc3ccccc23)nc1`: the residual activity came to 101% in assay [1]; 107% in assay [2]; 86% in assay [3]; 90% in assay [4]; 85% in assay [9]; 102% in assay [10]. The residual activity in assay [11] worked out at 72%; in assay [12] it was 58%; in [17] it was 72%; in assay [18], 27%; in assay [19], 107%; in assay [20] it was 88%.

(Values after ChEMBL document CHEMBL2218924, “A broad activity screen in support of a chemogenomic map for kinase signalling research and drug discovery” (Biochem J, 2013).)
